According to article PMC4336329 (PLoS ONE, 2015):
Among all 310,000 compounds or so, about 14,000 (4.5%) showed an effect of 50% or more. The effect is printed as a negative number. What follows is part of a selection rich in strong results, with near analogues and random picks from the rest.

Molecular target: human ether-à-go-go-related gene (hERG) potassium channel (human, UniProt Q12809)
Assay: primary screen, population patch clamp on CHO cells stably expressing hERG; higher = less effect of the substance
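Note: peak tail current of the secondary pulse compared with the same well before compound.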

human ether-à-go-go-related gene (hERG) potassium channel, sequence (Q12809 whole entry, looked up): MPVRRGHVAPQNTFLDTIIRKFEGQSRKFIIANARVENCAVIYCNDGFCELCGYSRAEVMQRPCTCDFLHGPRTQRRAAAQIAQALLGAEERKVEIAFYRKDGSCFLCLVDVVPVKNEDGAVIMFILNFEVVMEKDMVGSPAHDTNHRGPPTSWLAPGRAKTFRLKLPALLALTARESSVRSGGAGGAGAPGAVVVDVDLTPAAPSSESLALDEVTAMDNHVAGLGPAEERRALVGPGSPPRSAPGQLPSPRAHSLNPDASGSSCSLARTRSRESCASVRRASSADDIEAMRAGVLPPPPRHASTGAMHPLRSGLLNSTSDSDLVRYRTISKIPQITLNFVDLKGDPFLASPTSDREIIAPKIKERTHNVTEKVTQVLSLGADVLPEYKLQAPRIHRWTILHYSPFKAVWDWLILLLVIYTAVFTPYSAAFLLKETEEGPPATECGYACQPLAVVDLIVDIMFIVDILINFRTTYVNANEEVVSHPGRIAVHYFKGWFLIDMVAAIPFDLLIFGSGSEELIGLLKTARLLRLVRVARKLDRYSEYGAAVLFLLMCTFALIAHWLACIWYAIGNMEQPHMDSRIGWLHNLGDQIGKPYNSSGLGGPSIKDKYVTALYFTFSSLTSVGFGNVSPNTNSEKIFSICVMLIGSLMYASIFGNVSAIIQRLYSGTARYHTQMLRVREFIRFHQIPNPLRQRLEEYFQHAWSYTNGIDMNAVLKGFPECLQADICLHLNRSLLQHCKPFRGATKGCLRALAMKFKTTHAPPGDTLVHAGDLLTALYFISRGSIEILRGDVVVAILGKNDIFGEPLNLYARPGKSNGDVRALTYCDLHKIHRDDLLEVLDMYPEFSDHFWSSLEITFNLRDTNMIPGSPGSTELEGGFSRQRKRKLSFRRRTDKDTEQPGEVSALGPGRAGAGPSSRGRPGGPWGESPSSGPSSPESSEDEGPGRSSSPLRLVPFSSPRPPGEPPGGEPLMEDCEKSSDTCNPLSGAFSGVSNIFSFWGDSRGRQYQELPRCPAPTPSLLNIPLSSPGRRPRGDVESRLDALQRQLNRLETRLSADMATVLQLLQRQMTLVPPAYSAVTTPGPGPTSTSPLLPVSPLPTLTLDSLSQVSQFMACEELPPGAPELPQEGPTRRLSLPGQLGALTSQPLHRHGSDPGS

Structure (SMILES)	hERG current change (%, negative = inhibition) at 10uM
COC(=O)c1ccc(NC(=S)NCCc2cccc(C)c2)cc1	-2.3%
COc1ccc(OCC(=O)N/N=C(\C)CC(=O)Nc2cccc([N+](=O)[O-])c2)cc1	-53.8%
COc1cccc(CN(C)C(=O)CNC(=O)c2ccc3c(c2)OCO3)c1OC	15.3%
CCN(CC)S(=O)(=O)c1ccc(OC(C)C)nc1	-1.16%
N#CCC(=O)Nc1ccc(C(=O)OCC(=O)Nc2ccccc2-c2ccccc2)cc1	9.2%
Nc1nc(SCC(=O)NCCCN2CCOCC2)nc2sc3c(c12)CCC3	-9.2%
COc1ccc(S(=O)(=O)N2CCN(CC(=O)c3ccc(O)c(O)c3)CC2)cc1	-45%
CCc1cccc(C)c1NS(=O)(=O)c1cc(Br)cnc1N	8.34%
O=C(C1CCCN(S(=O)(=O)c2ccccc2)C1)N1CCN(c2ccc(F)cc2)CC1 (stereo not drawn)	-75.7%
CCn1cc(C(=O)N2CCCC2)c(=O)c2cc(S(=O)(=O)N3CCC(C)CC3)ccc21	6.02%
Cc1ccccc1CNC(=O)C1CCCN(c2nnc(C)c3c(C)n(-c4ccccc4)nc23)C1 (stereo not drawn)	-5.38%
CCOC(=O)C1(CCCc2ccccc2)CCN(C(=O)[C@@H]2C[C@@H](C)NC(=S)N2)CC1	-25.1%
COc1ccc(NC(=S)N(C(C)C)C2CCN(C(C)C)CC2)cc1Cl	0.307%
CCOC(=O)C1CCN(C(=O)Cn2cnc3sc(C)c(S(=O)(=O)N4CCCCC4)c3c2=O)CC1	-35.5%
CN(C1CCCC1)C1CCN(C(=O)CNC(=O)/C=C/c2ccccc2)CC1	-53.8%
COc1ccc(N2CCN(C(=O)c3cc(C)on3)CC2)cc1	6.64%
CN1CCN(CCCC(=O)c2ccc(F)cc2)CC1.Cl	-14.5%
COc1ccc(CNCC(O)(c2ccccc2)c2ccccc2)cc1	-64%
CCN1CCN(CCCNC(=O)C(=O)c2c(C)[nH]c3ccccc23)CC1	3.67%
CCCCN(C)CCCNC(=O)CN1N=C(c2ccc(Cl)cc2)CCC1=O	-56.7%

Structure (SMILES)	hERG current change (%, negative = inhibition) at 10uM
CN(C)CCN(C(=O)c1cccc2ccccc12)c1nc2cc3c(cc2s1)OCO3.Cl	-22.3%
COc1ccc(CCNC2CCC(c3ccccc3)CC2)cc1 (stereo not drawn)	-70.8%
CCOC(=O)C1(Cc2ccccc2)CCN(Cc2cccc3c2OCO3)CC1	-36.7%
CC1CN(C(=O)CCNC(=O)c2ccc(Br)cc2)CC(C)O1 (stereo not drawn)	-4.12%
O=C(NC(=S)Nc1ccccc1N1CCN(C(=O)c2ccccc2)CC1)c1cccs1	9.73%
CCCCNC(=O)CCC(=O)N1CCN(C(c2ccccc2)c2ccccc2)CC1.Cl	-7.34%
CCN1C(=O)N[C@@H](c2ccccc2)[C@H](C(=O)OC)[C@H]1C	-6.4%
O=c1[nH]c2ccc(Cl)cc2c(-c2ccccc2)c1N1CCN(CCO)CC1	-64.6%
COC(=O)/C(=N\OCc1ccc(C#N)cc1)c1c(C)nn(C)c1C	-29.3%
CCOC(=O)CSc1ccc(C(=O)Nc2ccc(Cl)cc2)cn1	21.8%
Nc1c(-c2ccccc2)cnn1-c1ccccc1	12%
CCOc1ccc(C(=O)NCC(=O)NC(C)c2ccc(-n3ccnc3)cc2)cc1OCC (stereo not drawn)	-77.4%
COc1ccc(OC)c(C(c2nnnn2Cc2ccccc2)N2CCN(C3CCCCC3)CC2)c1.Cl (stereo not drawn)	-53.9%
O=C(Cn1cc(C(F)(F)F)ccc1=O)N/N=C/c1ccccc1O	-7.65%
COc1ccc(C(=O)NC(=S)NCc2cccnc2)cc1[N+](=O)[O-]	-12.3%
CCN(c1ccccc1)S(=O)(=O)c1cccc(C(=O)N(C)CCOc2ccccc2)c1	-3.95%
N#CC1=C(c2ccc(-c3ccccc3)cc2)COC1=O	-15.1%
COc1cccc(OCCCCN2CC(C)OC(C)C2)c1.O=C(O)C(=O)O (stereo not drawn)	-4.73%
CCCCOc1ccc(C(=O)Nc2ccc(N3CCN(C)CC3)cc2)cc1	-10.2%
O=C(O)CC1SC(=O)N(Cc2ccccc2)C1=O (stereo not drawn)	21%

Structure (SMILES)	hERG current change (%, negative = inhibition) at 10uM
CCOc1ccc(S(=O)(=O)N2CCC(C(=O)N3CCN(c4ccccc4)CC3)CC2)cc1	-18%
Clc1ccc2c(NCc3ccccn3)ccnc2c1	-39.7%
Cl.OC(c1cccc(Cl)c1)(c1cccc(Cl)c1)C1CN2CCC1CC2 (stereo not drawn)	-81.8%
C=C(C)CN1CCN(S(=O)(=O)c2ccc(C)c(N(C)S(=O)(=O)c3ccc(C)cc3)c2C)CC1	-2.33%
CCS(=O)(=O)N1CCC(C(=O)N2CCOCC2)CC1	12%
O=C(Nc1ccc(O)cc1)C1CCCO1 (stereo not drawn)	16.4%
COc1ccc(CNCC(O)(c2ccc(Cl)cc2)c2ccc(Cl)cc2)cc1	-12%
Cc1ccc(C)c(OCC(=O)N2CCN(Cc3ccc4c(c3)OCO4)CC2)c1	-23.3%
COc1cc(C(=O)NC(=S)NCc2ccco2)cc(OC)c1OC	1.74%
O=C(c1ccc(F)cc1Cl)N1CCN(CCc2ccccc2)CC1	-44%
CCCN1CCC(NC(=O)Nc2cc(Cl)ccc2OC)CC1	-19.1%
O=C(N/N=C/c1cccc(Br)c1)c1ccc(N2CCCC2=O)cc1	-57.6%
CCN(Cc1ccccc1)S(=O)(=O)c1ccc(C(=O)N(CCCN(C)C)c2nc3ccc(F)cc3s2)cc1.Cl	-12.6%
Cc1ccc2nc(-c3ccc(N4C(=O)CC(N5CCN(CCO)CC5)C4=O)cc3)sc2c1 (stereo not drawn)	-3.5%
CCCCc1cc(=O)oc2cc(C)cc(OCC(=O)Nc3cccnc3)c12	26.7%
CCN(CC)CCNC(=O)c1cc2c(-c3ccc(Cl)cc3)nn(C)c2s1	-69.6%
CC1=C(C(=O)OCC(C)C)C2(O)C(=O)c3ccccc3C2(O)N1 (stereo not drawn)	3.4%
Cc1ccc(SCCN2CCN(CCc3ccccc3)CCC2=O)cc1	-69.6%
COc1cc(COCC(O)CN2CCc3ccccc3C2)cc(OC)c1OC.Cl (stereo not drawn)	-21.7%
CC(=O)c1ccc(OCC(O)CN2CCN(c3ccccn3)CC2)cc1.Cl (stereo not drawn)	-25.8%
